Measured values from PubChem BioAssay (NCI).
About 79,000 compounds went through this panel and 15% of them were active in at least one assay; those are over-represented in the sample as a whole. Cut-off read from the data, not from the text of the source: active = growth inhibition above about 70%; inactive = the rest.

Columns and labels:
[1] = NCI Yeast Anticancer Drug Screen. Data for the rad50 strain (AID 155);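 note: 0% = growth of vehicle-only cultures of the same strain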; details: S. cerevisiae rad50 strain growth inhibition, stronger effect = higher value; at 50.0 µM unless noted
Method in brief: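 Inhibition values express reduced yeast growth in compound-treated cultures relative to vehicle-treated controls.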

[2] = NCI Yeast Anticancer Drug Screen. Data for the mec2-1 strain (AID 157); details: S. cerevisiae mec2-1 strain, stronger effect = higher value; at 50.0 µM unless noted
Method in brief: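 Readout is yeast growth inhibition, normalised to vehicle-treated controls, in the mec2-1 strain exposed to compound.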

[3] = NCI Yeast Anticancer Drug Screen. Data for the sgs1 mgt1 strain (AID 161);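 note: 0% = growth of cultures given vehicle only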; details: S. cerevisiae sgs1 mgt1 strain, stronger effect = higher value; at 50.0 µM unless noted
Method in brief: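 Percent growth inhibition was derived by comparing compound-exposed mutant yeast with vehicle-exposed cultures. The strain carries alterations in DNA damage repair.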

[4] = NCI Yeast Anticancer Drug Screen. Data for the cln2 rad14 strain (AID 165);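 note: 0% = growth equal to vehicle treated cultures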; details: S. cerevisiae cln2 rad14 strain, stronger effect = higher value; at 50.0 µM unless noted
Method in brief: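 Relative to vehicle controls, growth inhibition of compound-treated cln2 rad14 yeast was recorded.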

[5] = NCI Yeast Anticancer Drug Screen. Data for the bub3 strain (AID 167); details: S. cerevisiae bub3 mutant strain, stronger effect = higher value; at 50.0 µM unless noted
Method in brief: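 Steps: expose the mutant yeast strain to compound; grow alongside vehicle-treated cultures; measure growth; express inhibition against the vehicle cultures.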

[6] = NCI Yeast Anticancer Drug Screen. Data for the mlh1 rad18 strain (AID 175); details: S. cerevisiae mlh1 rad18 strain growth inhibition, stronger effect = higher value; at 50.0 µM unless noted
Method in brief: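 Test agents were incubated with a yeast strain of defined genotype (DNA damage repair defect). Inhibition of growth was derived by comparison with vehicle-exposed cultures.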

Measured: growth inhibition

CC12CCC(CC1(Cl)Cl)C2 (stereo not given)
inactive: [1] 9.75% | [2] -5.8% | [3] 21.1% | [4] 14.3% | [5] 4.7% | [6] 26.9%

O=Cc1ccc(N2CCOCC2)cc1
inactive: [1] 9.2% | [2] -2.1% | [3] -11.2% | [4] -29.6% | [5] -18.9% | [6] 1.95%

CCOC(=O)c1cnc2c(cnn2CC)c1N1CCCCC1
inactive: [1] -13.9% | [2] 28.2% | [3] 18.9% | [4] -36.9% | [5] 36.6% | [6] 23.4%

CN1OC(=O)OC(C)(c2ccccc2)C1=O (stereo not given)
inactive: [1] 2.9% | [2] -12.3% | [3] -2.3% | [4] 0.25% | [5] 0.6% | [6] -0.05%

O=C(Cc1ccccc1)NC/C=N/O
inactive: [1] 26.5% | [2] -20% | [3] 10.2% | [4] -2% | [5] -43.1% | [6] -4.75%

CCc1cccc(CC)c1N1C(=O)CC(Sc2ccccc2N)C1=O (stereo not given)
inactive: [1] -18.1% | [2] -16.3% | [3] -14.8% | [4] -0.85% | [5] -9.5% | [6] -25.8%

CC(C)(C)c1ccc(C(C)(C)C)c(N2C(=O)c3ccc4c5ccc6c7c(ccc(c8ccc(c3c48)C2=O)c75)C(=O)N(c2cc(C(C)(C)C)ccc2C(C)(C)C)C6=O)c1
inactive: [1] -15.2% | [2] -7.9% | [3] -4.25% | [4] -6.2% | [5] -11.9% | [6] -6.8%

CN(C)/C=N/n1c2ccccc2c2ccccc21
inactive: [1] -1.7% | [2] -6.8% | [3] 0% | [4] -7.55% | [5] 23.6% | [6] 14.8%

NC(Cc1ccc2nc3c4ccccc4c(=O)cc-3oc2c1)C(=O)O (stereo not given)
inactive: [1] -23.4% | [2] -40.9% | [3] -14.6% | [4] 19.3% | [5] 10.1% | [6] -13.7%

COc1cc(C=O)c(Cl)cc1OC(C)=O
inactive: [1] 32.9% | [2] 21.9% | [3] 36.4% | [4] 32.8% | [5] -10.1% | [6] 27.9%

Cc1cccc(OC(=O)NC2CCCCC2)c1
inactive: [1] 3.5% | [2] -4.25% | [3] -13.2% | [4] -72.3% | [5] 6.5% | [6] -13.3%

Oc1ccc(C(O)CN2CCCC2)cc1O (stereo not given)
inactive: [1] -15.7% | [2] 10.9% | [3] -0.1% | [4] -36.1% | [5] 2.7% | [6] -15.3%

O=C(Nc1ccccc1)C12CCC(CC1Br)C2 (stereo not given)
inactive: [1] 4.95% | [2] -9.25% | [3] -9.7% | [4] 7.6% | [5] 1.75% | [6] 14.2%

C=CC(=O)OCCN(CCCC)CCCC
inactive: [1] -12.9% | [2] -0.2% | [3] -10.9% | [4] -10.8% | [5] 6.75% | [6] 21.5%

CC(=O)OC1C(Br)CCCC1Br (stereo not given)
inactive: [1] -26% | [2] 4.25% | [3] 1.75% | [4] 1.9% | [5] 0.45% | [6] 15.8%

COC1C(CO)OC(O)C(O)C1O (stereo not given)
inactive: [1] -6.75% | [2] 2.25% | [3] -5.2% | [4] -5.45% | [5] -6.9% | [6] 4%

CC[N+](C)(CC)CCNC(=O)C(c1ccccc1)c1ccccc1
inactive: [1] 45.6% | [2] -1.45% | [3] 21.1% | [4] 0.5% | [5] 6.65% | [6] 16.2%

C(=Nc1cccnc1)c1ccc(C=Nc2cccnc2)cc1
inactive: [1] 21.9% | [2] 37.5% | [3] 30.3% | [4] 25.1% | [5] 33.8% | [6] 33%

CN(C)Cc1ccccc1CC1(O)CCCC1
inactive: [1] 19.6% | [2] -2.75% | [3] -4.3% | [4] -10.1% | [5] 0.3% | [6] -12.5%

O=S1(=O)OCCOS(=O)(=O)C1C1c2ccccc2-c2ccccc21
inactive: [1] 13.4% | [2] 2.95% | [3] 18.7% | [4] 7.6% | [5] -1.25% | [6] -32.3%
